This is part of a sample that, as a whole, favours compounds with a hit. Of some 79,000 tested, about 15% had one in any assay. A number with no mark means an inactive call. Calls of active or inactive are those of the source. Cut-off read from the data, not from the text of the source: active = growth inhibition above about 70%; inactive = the rest.

Data on 40 molecules can be found in PubChem BioAssay (NCI).

A short description of the test: NCI Yeast Anticancer Drug Screen. Data for the bub3 strain (AID 167). The conditions noted are these: S. cerevisiae bub3 mutant strain, at 50.0 µM, hits give high values. The essentials:
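Inhibition values come from growth of compound-treated mutant yeast normalised to vehicle-treated controls.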
For `Cc1ccccc1N1C(=O)C(=O)c2cccc(C)c21`, the growth inhibition is 99.8% (active).
The same measure for `Nc1n[nH]c(=O)c2cccnc12`: 12.9%; for `CCCCNCCCNCCCNC(=O)c1csc(-c2csc(CCNC(=O)C(NC(=O)C(C)C(O)C(C)NC(=O)C(NC(=O)c3nc(C(CC(N)=O)NCC(N)C(N)=O)nc(N)c3C)C(OC3OC(CO)C(O)C(O)C3OC3OC(CO)C(O)C(OC(N)=O)C3O)c3cnc[nH]3)C(C)O)n2)n1` (stereo not given): 93.9% (active).
The value for `c1ccc(-c2ccc(-c3cnc(-c4ccc(-c5ccccc5)cc4)o3)cc2)cc1` was 93.2% (active); that for `CN(C)C=Nc1ccc2nonc2c1` was 4.1%; that for `COC(=O)C(CCC(=O)Cc1ccccc1)N1C(=O)c2ccccc2C1=O` (stereo not given) was 76% (active).
The same measure for `O=S(=O)(Nc1ccccc1)c1ccccc1CC(O)(c1ccccc1)c1ccccc1`: 90.4% (active).
For the molecule `O=C1OC(=O)C2C=CC=CC12` (stereo not given), the growth inhibition is 6.15%.
Regarding `CCOC(=O)N/N=C/c1ccc([N+](=O)[O-])o1`, the growth inhibition was 82.1% (active).
In the case of `CN=C(N)N/N=C(\C)c1ccc2c(ccc3ccccc32)c1`, the growth inhibition is 88.3% (active).
The same measure for `O=C(C(/C=N/C(=S)NCc1ccccc1)=C(/O)c1ccccc1)c1ccccc1`: 98.3% (active).
Take `Cc1nc(Nc2ccc(Cl)cc2)sc1C(=O)Nc1cccc2c(=O)[nH][nH]c(=O)c12`: the growth inhibition was 91.1% (active).
Consider `Cc1c2ccccc2c(C)c2c1cc(F)c1ccccc12`, for which the growth inhibition was 94.8% (active).
For the molecule `CC1=C(C(=O)Nc2ccccc2)C(c2cc(Cl)cc(Cl)c2)C(C(=O)Nc2ccccc2)=C(C)N1`, the growth inhibition is 63.4%.
Regarding `O=[N+]([O-])/C(Br)=C\c1ccc([N+](=O)[O-])cc1`, the growth inhibition is 94.9% (active).
The same measure for `CC1=CC(C)(C)Nc2cc(N)ccc21`: 39.3%; for `Fc1ccc2nncc(SCc3ccccc3)c2c1`: 97% (active); for `CN(C)c1ccc(-c2c(C#N)c(-c3ccccc3)n(NS(=O)(=O)c3ccccc3)c(=O)c2C#N)cc1`: 76.2% (active).
As for `Cc1cc(N2C(=O)CCSC2=S)ccc1Cl`, the growth inhibition was 86% (active).
The value for `C=C(c1ccccc1)[P+](c1ccccc1)(c1ccccc1)c1ccccc1` was 99% (active).
The value for `Cc1cc(Br)c2ccccc2c1N` was 75% (active); that for `CC1C[N+](C)(C)C(C)C(=O)C1(c1ccccc1)c1ccccc1` (stereo not given) was 28.2%.
Regarding `CC(=O)N(C1=CC(=O)c2ccccc2C1=O)c1ccc(C)cc1`, the growth inhibition is 93.5% (active).
The value for `CC(c1ccccc1)n1c2ccccc2c2c(N)ncnc21` (stereo not given) was 90.3% (active); that for `CC(=O)O/N=C1/CCC2C3CC=C4CC(OC(C)=O)CCC4(C)C3CCC12C` (stereo not given) was 41.5%.
The same measure for `c1cc(CCSSCCc2ccncc2)ccn1`: 38.4%; for `CC1=C(C(=O)Nc2cc(C)ccc2C)C(c2cccc([N+](=O)[O-])c2)C(C(=O)Nc2cc(C)ccc2C)=C(C)N1`: 29.6%.
The value for `ClC1=CC(Cl)=C2N=C(C(Cl)(Cl)Cl)N=C3N=C(C(Cl)(Cl)Cl)N=C1N32` was 99.3% (active); that for `C[n+]1c(-c2ccc(/C=N/Nc3n[nH]c(=S)n3/N=C/c3ccc(-c4cn5ccsc5[n+]4C)cc3)cc2)cn2ccsc21` was 96.5% (active).
`CC1(C)OC(=O)C(=NNc2ccccc2[N+](=O)[O-])C(=O)O1`: the growth inhibition is 21.5%.
The value for `CC(CCCOC(c1ccccc1)(c1ccccc1)c1ccccc1)OC(=O)Nc1ccccc1` (stereo not given) was 79.7% (active); that for `CCN(CC)c1ccc2nc3ccc(N(CC)CC)cc3[n+](-c3ccccc3)c2c1` was 98.7% (active); that for `CC1OC(C)C(O)C2=C1C(=O)c1ccccc1C2=O` (stereo not given) was 83.5% (active).
The value for `CCCCCCCCCCCCS(=O)(=O)CC(Br)C(=O)c1ccco1` (stereo not given) was 95.1% (active).
The value for `NC(=O)NOCC1NC(=O)NC1=O` (stereo not given) was -21.8%.
In the case of `O=C(O)C1C(=O)OC2CCCCC21` (stereo not given), the growth inhibition was -0.95%.
The same measure for `C=CCNC(=S)N/N=C(\CCC)c1ccccn1`: 99.5% (active); for `Nc1ccc2c(c1)S(=O)(=O)c1cc(N)ccc1-2`: -17.8%.
The value for `CN1C(=O)c2cccc3cc([N+](=O)[O-])cc(c23)C1=O` was 64%; that for `C/C(=N\NC(=S)NC12CC3CC(CC(C3)C1)C2)c1ccccn1` was 97.1% (active).
